Assay results published in PubChem BioAssay (NCATS).
Records with an inconclusive call do not appear. Activity calls are given as the source filed them. Unless noted, how the calls were made is not given here.

Key:
[1] = qHTS profiling for inhibitors of Plasmodium falciparum (3D7) proliferation (AID 743322);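 further: infected erythrocytes exposed to compound for 72 h before lysis; 100% = DMSO vehicle wells and 0% = 0.29 µM artemisinin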; conditions: P. falciparum 3D7 proliferation; at 28.7 µM (top of the series)
Summary of the method: (§1)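 Erythrocytes infected with P. falciparum (0.3% parasitemia, 2.5% hematocrit) incubated with compounds 72 h at 37 C, 5% CO2. Lysis with saponin/Triton buffer containing SYBR Green I, overnight at room temperature in the dark; DNA fluorescence (485/535 nm) normalised to 0.29 uM artemisinin and DMSO.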

[2] = qHTS profiling for inhibitors of Plasmodium falciparum (DD2) proliferation (AID 743323); conditions: lower = more inhibition; at 28.7 µM (top of the series)
Summary of the method: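 Parasite proliferation measured via DNA-dye fluorescence, as uninfected erythrocytes lack DNA. Cultures at 0.3% parasitemia and 2.5% hematocrit incubated 72 h with compound; signal scaled between vehicle and 0.29 uM artemisinin wells.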

[3] = qHTS profiling for inhibitors of Plasmodium falciparum (HB3) proliferation (AID 743324; active means well fitted curve in the direction sought with a large enough effect; an effect the other way counts as inactive or inconclusive;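 further: 100% = DMSO vehicle wells and 0% = artemisinin-treated control wells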); conditions: Plasmodium falciparum HB3 blood-stage proliferation; at 28.7 µM (top of the series)
Summary of the method: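 P. falciparum HB3 grown in erythrocytes (0.3% parasitemia, 2.5% hematocrit final) with compound for 72 h at 37 C, 5% CO2. Parasite DNA detected by SYBR Green after saponin/triton lysis overnight; normalized to 0.29 uM artemisinin and DMSO.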

[4] = qHTS profiling of the MIPE4 collection as inhibitors of Plasmodium falciparum (3D7) proliferation (AID 743344);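 further: scaled between DMSO vehicle wells and 0.29 µM artemisinin as full inhibition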; conditions: P. falciparum 3D7 in erythrocytes, SYBR Green DNA fluorescence, 72 h; at 28.5 µM (top of the series) unless noted
Summary of the method: as §1

[5] = qHTS profiling of the MIPE4 collection as inhibitors of Plasmodium falciparum (DD2) proliferation (AID 743345); conditions: P. falciparum Dd2 in erythrocytes, SYBR Green DNA, 72 h; at 28.5 µM (top of the series) unless noted
Summary of the method: as §1

[6] = qHTS profiling of the MIPE4 collection as inhibitors of Plasmodium falciparum (DD2) proliferation (Rep 2) (AID 743346); conditions: P. falciparum Dd2 in erythrocytes, SYBR Green DNA, 72 h; at 28.5 µM (top of the series) unless noted
Summary of the method: as §1

[7] = qHTS profiling of the MIPE4 collection as inhibitors of Plasmodium falciparum (HB3) proliferation (AID 743347);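 further: plate controls were DMSO vehicle wells for no effect and artemisinin wells for full effect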; conditions: P. falciparum HB3 in erythrocytes, SYBR Green DNA, 72 h; at 28.5 µM (top of the series) unless noted
Summary of the method: as §1

[8] = High-throughput drug toxicity screening in the BPDCN cell line Gen2.2 (AID 1224824); conditions: Gen2.2 BPDCN cells; at 45.8 µM (top of the series) unless noted;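 further: cells exposed to compounds for 48 h before reading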
Summary of the method: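 Seed 500 exponentially growing Gen2.2 cells/well; add compounds by pin tool; incubate 48 h, 37 °C, 5% CO2; add CellTiter-Glo, 15 min RT; read luminescence. % activity vs DMSO (100%) and bortezomib (0%).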

[9] = High-throughput drug toxicity screening in the BPDCN cell line Cal-1 (AID 1224825); conditions: Cal-1 BPDCN cell viability, qHTS; at 45.8 µM (top of the series) unless noted
Summary of the method: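 Cal-1 cells, 500 per well in phenol-red-free RPMI with 10% FBS, exposed to compounds for 48 hours at 37C, 5% CO2. Viability read by CellTiter-Glo luminescence; percent activity normalized to DMSO (100%) and 9.2 uM bortezomib final (0%).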

[10] = qHTS assay for measurement of the activity of small molecule inhibitors on Zika virus induced Caspase-3 activity in human iPSC derived neural progenitor cells (hNPCs) (AID 1224857; active means well fitted curve in the direction sought with a large enough effect; an effect the other way counts as inactive or inconclusive; further: % of control where 0% means no effect; nearly all actives have a fitted effect of over 65% in size)
Summary of the method: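 Cells were plated at 350 per well and grown 16 to 20 hours. Compound pretreatment lasted one hour, after which ZIKV (2 FFU/cell) was added for 6 hours. Percent inhibition was normalized between uninfected and infected controls.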

SMILES	remaining parasite growth % (stronger effect = lower value) [1]	activity, percent of control [2]	remaining proliferation (% of control), lower = more inhibition [3]	parasite growth, % of DMSO control [4]	parasite growth remaining, % of DMSO control (lower = more inhibition) [5]	parasite growth, % of control (lower = inhibition) [6]	growth, % of control [7]	cell viability, % of control (lower = more cytotoxic) [8]	viability (% of control) [9]	Potency [10]
CC(C)(C)c1cc(C(C)(C)C)c(NC(=O)c2c[nH]c3ccccc3c2=O)cc1O	33.5%	28.9%	18.9%	106%	95.2%	88.9%	57.9%	105%	102%	inactive
NC1(Cc2ccc(Cl)cc2)CCN(c2ncnc3[nH]ccc23)CC1	–	–	–	19.2%	31.6%	23.9%	5.59%	12.2%	22.9%	inactive
CC[C@@H]1C(=O)N(C)c2cnc(Nc3ccc(C(=O)NC4CCC(N5CCN(CC6CC6)CC5)CC4)cc3OC)nc2N1C(C)C (stereo partly drawn)	-0.343%	1.64%	–	4.79%	5.71%	17.4%	–	2.88%	3.23%	inactive
c1nc2nc(Nc3ccc(N4CCOCC4)cc3)nc(NC3CCCCC3)c2[nH]1	4.62%	13.5%	-0.173%	–	31.3%	10.2%	4.57%	9.78%	8.54%	inactive
COc1cccc2nc(-c3cccs3)nc(NN3C(=O)C=C(C)C3=O)c12	92.8%	81.6%	87.8%	–	90.8%	18.1%	6.3%	4.3%	3.16%	inactive
CC=CC1=C(C(=O)O)N2C(=O)[C@H](NC(=O)[C@H](N)c3ccc(O)cc3)[C@@H]2SC1	–	–	–	99.8%	99.9%	99.4%	–	52.6%	89.2%	inactive
O=c1[nH]c(=O)n(C2CCCO2)cc1F (stereo not drawn)	–	–	–	404% [at 57.5 µM]	99.7% [at 57.5 µM]	110% [at 57.5 µM]	412% [at 57.5 µM]	130% [at 92.2 µM]	116% [at 92.2 µM]	inactive
COc1cc2c(NC3CCN(C(C)C)CC3)nc(C3CCCCC3)nc2cc1OCCCN1CCCC1	–	–	–	5.09%	6.68%	10.3%	–	9.63%	4.14%	inactive
CC(C)c1cnn2c(NCc3ccccc3)cc(N[C@@H](CO)[C@H](O)CO)nc12	–	–	–	21.9%	61.8%	21.4%	–	3.01%	0.824%	inactive
